PubChem BioAssay
Results filed as inconclusive are left out. Unmarked numbers belong to inactive results.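 Rule for the calls: active = GFP signal above the screen-wide mean plus 3 SD, that is over about 124.5% of the solvent control; inconclusive = no reading because the compound's own fluorescence disturbed strain identification; inactive = the rest.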

Test: modulators of AGP1-GFP expression in yeast TOR pathway, primary screen, cell-based, multiplex flow cytometry, S. cerevisiae (AID 1887);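 note: AGP1-GFP fusion strain of S. cerevisiae within a five-strain barcoded multiplex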
Details: 3 h, at 10 µM, stronger effect = higher value

SMILES | GFP response, % of DMSO
Clc1ccc(Cn2c(CN3CCCC3)nc3ccccc32)cc1 | 102%
CCCCOc1ccc(OCCCN2CCOCC2)cc1 | 95.9%
C[N+](C)(C)CCOP(=O)(O)OP(=O)([O-])OC[C@H]1O[C@@H](n2ccc(N)nc2=O)[C@H](O)[C@@H]1O | 102%
COc1ccc(NC(=O)C2CSC3c4ccccc4C(=O)N23)cc1 (stereo not drawn) | 98.8%
Cc1ccc2[nH]c3c(c2c1)CN(C(=O)CN1CCSCC1)CC3 | 101%
COc1ccc(Cc2nc(-c3ccc(Br)cc3)no2)cc1 | 102%
N=C(N)c1ccc(OCCCCCOc2ccc(C(=N)N)cc2)cc1 | 99.6%
CN(C)CCOc1ccc(Cl)cc1C(C)(C)C | 109%
O=C(CCCN1CCC(O)(c2ccc(Cl)cc2)CC1)c1ccc(F)cc1 | 93.7%
Cn1cnc2c1c(=O)n(CC(O)CO)c(=O)n2C (stereo not drawn) | 96.7%
CN(C)CCCN1c2ccccc2CCc2ccc(Cl)cc21 | 97.1%
OC[C@@H](O)[C@@H](O[C@H]1O[C@H](CO)[C@@H](O)[C@H](O)[C@H]1O)[C@H](O)[C@@H](O)CO | 95%
CCCNC(=O)NS(=O)(=O)c1ccc(Cl)cc1 | 103%
COc1ccc(-c2onc(C)c2-c2ccc(C(=O)OC(C)C)o2)c(O)c1 | 90.1%
Cc1cccc(N(C)C(=S)Oc2ccc3ccccc3c2)c1 | 97.5%
O=c1n(CCCN2CCN(c3cccc(Cl)c3)CC2)nc2ccccn12 | 92.4%
CC1CCCc2sc3ncn(N)c(=N)c3c21 (stereo not drawn) | 87.1%

SMILES | GFP response, % of DMSO
C=CCc1cc(Cl)ccc1OCCOCCN(C)C | 88.5%
COc1cc(/C=C/C(=O)N2CCCC2)cc(OC)c1OC | 100%
C[C@]12C=CC(=O)C=C1CCC1C3CC[C@](O)(C(=O)CO)[C@@]3(C)CC3OC312 (stereo partly drawn) | 101%
CC1CNCCN1S(=O)(=O)c1cccc2cnccc12 (stereo not drawn) | 91.3%
CC(=O)OCC1OC(n2ccc(=O)[nH]c2=O)C(O)C1O (stereo not drawn) | 101%
O=C1C2C3C=CC(C4CC34)C2C(=O)N1/N=C/c1ccc(-c2ccc([N+](=O)[O-])cc2)o1 (stereo not drawn) | 87.7%
Cc1cc(C)c2c(CCl)cc(=O)oc2c1 | 115%
O=C(CCCCCCCC(=O)c1ccccc1)c1ccccc1 | 96.9%
COCCc1ccc(OCC(O)CNC(C)C)cc1 (stereo not drawn) | 97.6%
Cc1oc2ccc(OC(=O)c3cccs3)cc2c1C(=O)OC(C)C | 94.9%
COc1ccc(CN(C)CCc2ccccn2)cc1OC | 90.6%
c1ccc2c(c1)CCCC2C1=NCCN1 (stereo not drawn) | 110%
O=P(O)(O)CP(=O)(O)O | 122%
COc1ccc(C2C3C(C)=NN=C3CC(C)(O)C2C(C)=O)cc1 (stereo not drawn) | 96.9%
COc1ccc(CCN(C)CC(=O)Nc2cc(C)nc3ccccc23)cc1OC | 94.9%
OCCN(CCO)c1ccc2ccccc2c1 | 98.9%
